# Assay results as given in PubChem BioAssay (NCATS).
# Unmarked numbers belong to inactive results. Inconclusive results are not listed. Entries that show only a call come without a potency. Calls of active or inactive are those of the source. Unless noted, calls follow the shape of the dose curve; as a rule, active = well fitted curve in the direction sought with a large enough effect; inconclusive = small, poorly fitted or top-dose-only effect, or another doubt; inactive = no such curve, though single readings can be large; an effect the other way counts as inactive or inconclusive.
# What was measured:
# [1] = qHTS for Inhibitors of Plasmodium falciparum (CP250) proliferation (AID 504320)
# Outline: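 Erythrocytes infected with P. falciparum line (0.3% parasitemia, 2.5% hematocrit final) incubated with compounds 72 h at 37 °C, 5% CO2; SYBR Green lysis buffer added, fluorescence read next day. Normalized to 0.29 uM artemisinin and DMSO.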
# [2] = molecular target: Atrial natriuretic peptide receptor 1 (Homo sapiens) (UniProt P16066); experiment: Natriuretic polypeptide receptor (hNpr1) antagonism - Pilot CMLD screen (AID 1347052; calls by dose curve;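 also: HEK293 cells with hNpr1 stimulated by hNppA peptide at 0.1 nM; cGMP level read as GloSensor luciferase luminescence after agonist stimulation; series mostly up to about 9.2 µM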)
# Furin (Homo sapiens) = Furin (Homo sapiens) (UniProt P09958); experiment: Furin counterscreen qHTS for Zika virus inhibitors (AID 1347149); also: potency is read from the fitted curve at half-maximal effect; nearly all actives have a fitted effect of over 70% in size
# Outline: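 Fluorogenic cleavage of BOC-RVRR-AMC (2 microM final, Km ~15 µM) was monitored (ex 340, em 450 nm) at 37C after 15 min RT preincubation of 5 nM furin with compounds in HEPES pH 7.0 buffer with CaCl2 and Triton X-100. Percent inhibition was fitted to a 4-parameter Hill curve.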
# [3] = molecular target: Cytochrome P450 3A4 (Homo sapiens) (UniProt P08684); experiment: qHTS Assay for Inhibitors and Substrates of Cytochrome P450 3A4 (AID 884); also: potency is read from the fitted curve at half-maximal effect; nearly all actives have a fitted effect of over 50% in size
# Outline: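 20 nM human CYP3A4 with 25 uM Luciferin-PPXE (at KM) in 200 mM KPO4, preincubated 10 min with compound; NADPH regeneration started a 60 min RT reaction. Luciferin detected by luminescence, normalized to 57 uM ketoconazole as full inhibition.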
# [4] = molecular target: Cytochrome P450 3A4 (Homo sapiens) (UniProt P08684); experiment: qHTS Assay for Activators of Cytochrome P450 3A4 (AID 885); also: nearly all actives have a fitted effect of over 65% in size
# Outline: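 Quantitative HTS format: compounds preincubated with 20nM human CYP3A4 and Luciferin-PPXE substrate at KM, reaction started by NADPH regeneration, stopped after 60 min, luciferase luminescence read 20 min later.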
# Sequence of Atrial natriuretic peptide receptor 1 (Homo sapiens) (P16066 whole entry, looked up): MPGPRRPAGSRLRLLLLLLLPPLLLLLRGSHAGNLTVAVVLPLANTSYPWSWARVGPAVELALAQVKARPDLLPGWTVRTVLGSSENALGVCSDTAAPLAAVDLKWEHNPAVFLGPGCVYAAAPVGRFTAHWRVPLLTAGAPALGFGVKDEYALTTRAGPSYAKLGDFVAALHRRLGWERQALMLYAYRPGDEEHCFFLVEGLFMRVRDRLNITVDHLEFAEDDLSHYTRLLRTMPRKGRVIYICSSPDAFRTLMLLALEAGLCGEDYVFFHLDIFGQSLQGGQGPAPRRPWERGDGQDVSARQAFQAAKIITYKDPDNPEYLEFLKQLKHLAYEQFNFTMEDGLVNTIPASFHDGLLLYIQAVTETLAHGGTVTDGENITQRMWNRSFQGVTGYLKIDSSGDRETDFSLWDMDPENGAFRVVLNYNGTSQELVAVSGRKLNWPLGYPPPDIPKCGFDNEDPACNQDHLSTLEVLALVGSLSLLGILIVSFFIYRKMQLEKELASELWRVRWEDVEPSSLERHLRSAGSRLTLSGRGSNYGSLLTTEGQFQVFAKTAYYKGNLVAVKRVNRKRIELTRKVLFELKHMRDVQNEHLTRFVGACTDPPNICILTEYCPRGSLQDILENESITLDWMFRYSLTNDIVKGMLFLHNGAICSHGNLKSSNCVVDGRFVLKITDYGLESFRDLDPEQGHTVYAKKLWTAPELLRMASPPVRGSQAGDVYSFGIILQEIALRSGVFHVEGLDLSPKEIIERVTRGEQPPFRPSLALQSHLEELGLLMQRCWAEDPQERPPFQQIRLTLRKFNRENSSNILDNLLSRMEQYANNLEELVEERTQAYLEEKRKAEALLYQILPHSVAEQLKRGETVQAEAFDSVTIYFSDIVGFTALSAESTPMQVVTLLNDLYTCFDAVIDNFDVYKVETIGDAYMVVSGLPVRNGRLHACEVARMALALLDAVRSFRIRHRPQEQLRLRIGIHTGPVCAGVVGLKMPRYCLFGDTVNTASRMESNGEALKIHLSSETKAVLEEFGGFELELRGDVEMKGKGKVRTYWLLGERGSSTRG
# Sequence of Cytochrome P450 3A4 (Homo sapiens) (P08684 whole entry, looked up): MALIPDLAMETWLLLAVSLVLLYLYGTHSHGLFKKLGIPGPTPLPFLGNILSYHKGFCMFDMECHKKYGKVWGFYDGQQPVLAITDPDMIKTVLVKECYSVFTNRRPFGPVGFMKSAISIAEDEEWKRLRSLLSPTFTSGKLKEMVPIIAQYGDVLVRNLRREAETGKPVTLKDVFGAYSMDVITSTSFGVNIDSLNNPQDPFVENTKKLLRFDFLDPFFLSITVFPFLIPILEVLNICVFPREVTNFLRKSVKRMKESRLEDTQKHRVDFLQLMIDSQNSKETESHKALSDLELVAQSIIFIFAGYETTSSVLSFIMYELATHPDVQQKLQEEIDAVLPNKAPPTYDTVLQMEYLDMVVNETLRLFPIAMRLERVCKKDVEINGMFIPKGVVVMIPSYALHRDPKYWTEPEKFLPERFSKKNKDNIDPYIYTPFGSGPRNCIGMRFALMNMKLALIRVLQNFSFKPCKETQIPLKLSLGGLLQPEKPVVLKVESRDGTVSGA
# Sequence of Furin (Homo sapiens) (P09958 whole entry, looked up): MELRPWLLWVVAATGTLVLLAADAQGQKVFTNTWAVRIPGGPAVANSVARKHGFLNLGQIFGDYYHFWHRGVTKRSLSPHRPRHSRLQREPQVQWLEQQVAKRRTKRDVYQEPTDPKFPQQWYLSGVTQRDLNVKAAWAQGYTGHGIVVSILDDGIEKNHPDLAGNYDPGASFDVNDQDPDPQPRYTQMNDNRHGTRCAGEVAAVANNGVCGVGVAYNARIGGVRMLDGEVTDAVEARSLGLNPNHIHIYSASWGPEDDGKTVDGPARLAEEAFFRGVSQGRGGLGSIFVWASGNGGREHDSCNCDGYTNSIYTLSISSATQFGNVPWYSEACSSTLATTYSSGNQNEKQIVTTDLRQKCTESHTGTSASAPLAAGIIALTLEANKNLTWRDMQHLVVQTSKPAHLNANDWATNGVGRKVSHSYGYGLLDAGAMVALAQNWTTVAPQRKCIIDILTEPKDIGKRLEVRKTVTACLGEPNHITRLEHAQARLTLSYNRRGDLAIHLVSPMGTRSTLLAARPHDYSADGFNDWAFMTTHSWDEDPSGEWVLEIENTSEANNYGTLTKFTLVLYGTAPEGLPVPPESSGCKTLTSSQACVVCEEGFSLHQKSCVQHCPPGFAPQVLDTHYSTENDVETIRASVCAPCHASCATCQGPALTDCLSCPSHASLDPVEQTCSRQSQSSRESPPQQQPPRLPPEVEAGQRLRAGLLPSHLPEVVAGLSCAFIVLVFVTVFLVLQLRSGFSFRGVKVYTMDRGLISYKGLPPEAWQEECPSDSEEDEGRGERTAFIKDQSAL
structure (smiles),measurement,setting,value
CCCCn1c(C)cc2c(c1=O)[C@H]1O[C@](CCCC)(Cc3cc(C#N)ccc31)O2,Potency,[1],inactive
same,Potency,[2],inactive
COc1cc2c(cc1OC)[C@@H]1O[C@](c3ccsc3)(C2)Oc2c1c(=O)oc1ccc(F)cc21,Potency,[1],inactive
same,Potency,[2],inactive
O=C(N[C@H](c1ccccc1)C1CCCC=C1c1ccccc1)C(F)(F)F (some centres undefined),Potency,[1],inactive
same,Potency,[2],inactive
C[C@@H]1[C@H](c2ccccc2)c2cc3ccccc3nc2C(=O)C[C@@H]1C(=O)N1CCCC1,Potency,[1],inactive
same,Potency,[2],inactive
CCCC[C@]12Cc3cc(C#N)ccc3[C@H](O1)c1c(cc(-c3ccccc3)oc1=O)O2,Potency,[1],inactive
same,Potency,[2],inactive
CC=CC1=Cc2ccccc2C(C(C(=O)OC)C(=O)OC)N1C(=O)OC (centres undefined),Potency,[1],inactive
same,Potency,[2],inactive
COC(=O)C(C(=O)OC)C1OC23CN(S(=O)(=O)c4ccc(C)cc4)C=CC2(C)C3c2ccccc21 (centres undefined),Potency,[1],inactive
same,Potency,[2],inactive
Cc1cc2c(c(=O)n1-c1ccccc1)[C@H]1O[C@](c3ccsc3)(Cc3ccccc31)O2,Potency,[1],inactive
same,Potency,[2],inactive
C[C@@H]1C(c2ccccc2)=CC(=O)c2nc3ccccc3cc2[C@@H]1C(=O)N1CCCC1,Potency,[1],inactive
same,Potency,[2],inactive
CC1=C[C@H]2c3ccccc3C[C@H]2CO[C@]12C(=O)N(Cc1ccc(Br)cc1)c1ccccc12,Potency,[1],inactive
same,Potency,[2],inactive
CC(C)C(NC(=O)C(CCCN=C(N)N)NC(=O)NC(Cc1ccccc1)C(=O)O)C(=O)NC(C=O)CCCN=C(N)N (centres undefined),Potency,Furin (Homo sapiens),11.2 µM (active)
CCCCCCC#Cc1cc(OC)c(OC)cc1C(N1CC(C)c2ccccc21)N1CC(C)c2ccccc21 (centres undefined),Potency,[3],3.16 µM (active)
same,"activity change, positive = activation",[4],-88.3% [at 11.4 µM]
same,Potency,[2],inactive
